Nrf2 block = Nrf2 pathway inhibition; A549 ARE-Fluc reporter, luciferase luminescence, 18-24 h; Potency, µM (highest dose often 46 µM), for inactives: at the top dose activity change, negative = inhibition, actives largely listed as inhibitors; actives 2.1% (n = 360,000); AID 504444; also: % is scaled to controls: 0 for no effect and ±100 for the full control effect; nearly all actives have a fitted effect of over 60% in size
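A549 ARE_Fluc cells (5000/well, 5% FBS OPTI-MEM) pre-incubated 2 h, then treated with compounds 18-24 h at 37C/5% CO2 in concentration-response. CellTiter-Fluor viability read first; BugLite luciferase luminescence after 15 min at room temperature gives Nrf2 activity.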
GALK inh = inhibitors of human galactokinase; P51570; Purified GALK, Kinase-Glo residual ATP luminescence; Potency, µM (highest dose often 57.5 µM), inactives show at the top dose activity change, negative = inhibition, hits mostly inhibitors; actives 0.007% (n = 270,000); AID 1868; also: % is scaled to controls: 0 for no effect and ±100 for the full control effect
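GALK at 5 nM final was combined with compound, 35 uM ATP and 100 uM galactose in HEPES pH8.0 with MgCl2 and DTT. The reaction ran one hour at room temperature before luminescent ATP detection.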
A549 viability = A549 cytotoxicity, counter-screen for Nrf2 inhibitors. A549 ARE-Fluc cells, CellTiter-Fluor viability, 18-24 h. Potency, µM (series often up to 46 µM), for the others: top-dose activity change, negative = cytotoxicity, hits mostly inhibitors. actives 0.16% (n = 390,000). AID 504648; also: % is scaled to controls: 0 for no effect and ±100 for the full control effect
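Cytotoxicity counterscreen: CellTiter-Fluor fluorescence was measured in A549 ARE_Fluc cells after 18-24 h of compound exposure in a concentration series. The subsequent BugLite luminescent read reports ARE-luciferase activity.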
rTrxR1 inhibitor = inhibitors of rat thioredoxin reductase 1. O89049. recombinant rTrxR1, NADPH fluorescence consumption, selenite substrate. Potency, µM (top dose mostly 114 µM), without a hit: at the top dose activity change, negative = inhibition, actives largely listed as inhibitors. actives 1% (n = 390,000); also: % is scaled to controls: 0 for no effect and ±100 for the full control effect; nearly all actives have a fitted effect of over 65% in size
Target sequence (O89049 whole entry, looked up): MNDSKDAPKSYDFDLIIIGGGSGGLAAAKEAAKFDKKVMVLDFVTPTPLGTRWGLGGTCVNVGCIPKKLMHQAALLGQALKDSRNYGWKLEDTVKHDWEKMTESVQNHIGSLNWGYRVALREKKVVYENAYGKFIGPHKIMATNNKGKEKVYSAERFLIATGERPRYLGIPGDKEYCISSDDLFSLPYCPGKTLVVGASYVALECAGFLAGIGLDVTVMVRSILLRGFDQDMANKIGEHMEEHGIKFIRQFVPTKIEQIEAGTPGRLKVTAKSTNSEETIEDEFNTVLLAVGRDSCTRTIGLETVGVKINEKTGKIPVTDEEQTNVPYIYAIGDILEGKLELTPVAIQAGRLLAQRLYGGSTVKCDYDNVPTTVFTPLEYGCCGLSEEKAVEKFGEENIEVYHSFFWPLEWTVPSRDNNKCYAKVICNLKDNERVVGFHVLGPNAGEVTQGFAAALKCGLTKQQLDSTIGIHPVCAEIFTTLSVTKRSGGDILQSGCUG
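Rat TrxR1 (90 nM in the dispensed reagent) was pre-reduced with 400 uM NADPH for 5 min at room temperature, then incubated with compound for 15 min. After 400 uM selenite was added, NADPH fluorescence (Ex 340/Em 450 nm) was followed for 8 min.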
TrxR1 substrate = is turned over as a substrate by rat TrxR1. O89049. purified TrxR1 substrate turnover, NADPH consumption readout. Potency, µM (titrated, usually from 114 µM), inactives show at the top dose activity change, negative = substrate turnover. actives 0.01% (n = 390,000); also: % is scaled to controls: 0 for no effect and ±100 for the full control effect; nearly all actives have a fitted effect of over 50% in size
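Rat TrxR1, dispensed at 90 nM, was prereduced with 400 uM NADPH (final) for 5 min at ~22 deg C, then incubated with compound 15 min before 400 uM selenite. A first-read NADPH fluorescence drop versus no-compound background flagged substrates.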
Nrf2 ARE act = Nrf2 pathway activation; AREc32 ARE-luciferase reporter (MCF7-derived line), luminescence, 24 h; AID 624171; Potency, µM (titrated, usually from 46.1 µM), inactives show at the highest dose activation, most hits filed as activators; actives 0.31% (n = 410,000); also: % of control where 0% means no effect; nearly all actives have a fitted effect of over 65% in size
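ARE-driven firefly luciferase activity in AREc32 cells measured after a 24 hr compound exposure at 37 deg C, using Steady-Glo reagent and a 30 min room-temperature hold.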
An asterisk follows results filed as active; ? = inconclusive; / = not tested or not shown; [ ] = another dose, or the depositor's remark. Sampled rows, rich in hits. Any-hit rate of the full collection: about 3%. Calls follow the shape of the dose curve; as a rule, active = well fitted curve in the direction sought with a large enough effect; inconclusive = small, poorly fitted or top-dose-only effect, or another doubt; inactive = no such curve, though single readings can be large; an effect the other way counts as inactive or inconclusive. Potency is read from the fitted curve at half-maximal effect.

SMILES	Nrf2 block	GALK inh	A549 viability	rTrxR1 inhibitor	TrxR1 substrate	Nrf2 ARE act
CCc1nnc(NC(=O)CSc2nc3c([nH]c4ccccc43)c(=O)n2-c2cc(C)cc(C)c2)s1	/	/	-2%	13%[57.1 µM]	5%[57.1 µM]	8%
CNC(=O)c1cnc2sc(N3CCCCCC3)nn2c1=O	?	/	9%	-7%[57.1 µM]	101%[57.1 µM]	4%
Cc1ccc(CCNC(=O)c2cc3ccccn3n2)cc1	?	/	15%	14%[57.1 µM]	2%[57.1 µM]	0%
O=C(NCc1cccnc1)/C(=C\c1ccc(-c2ccc(Cl)c(Cl)c2)o1)S(=O)(=O)c1ccccc1	18µM*	-2%	?	?	-3%	?
CC(=O)c1cccc(NC(=O)CC2SC(N3CCCCC3)=NC2=O)c1 (centres undefined)	/	8%	1%	17%[57.1 µM]	10%[57.1 µM]	0%
C=CCN1C=CC(=CC=C(C#N)C#N)C=C1	21%	-3%	-17%	-40%	-4%[57.1 µM]	7%
CS(=O)(=O)Nc1ccc(C(=O)Nc2cccc([N+](=O)[O-])c2)cc1	-16%	-3%	-5%	1%[57.1 µM]	-3%[57.1 µM]	6.3µM*
NC1=C(Cl)C(=O)c2ccccc2C1=O	16µM*	/	?	13µM*	-10%	-3%
Cc1n(Cc2ccccc2)c2ccccc2[n+]1Cc1ccccc1	16µM*	-2%	-7%	14%[57.1 µM]	-11%	-1%
Cc1ccc(NC(=O)c2cc3c(s2)CCCC3)cc1S(=O)(=O)Nc1ccccc1Cl	7.3µM*	0%	-20%	23%	23%	3%
Cn1c(N2CCN(S(=O)(=O)c3ccc(F)cc3)CC2)nc2ccccc21	?	5%	-3%	24%[57.1 µM]	2%[57.1 µM]	0%
Cc1ccc(Nc2c(-c3ccc(C)o3)nc3ccccn23)cc1	-4%	/	1%	?	114%	/
CCCCC[C@H]1CN(CCc2ccccc2)C(=O)[C@@H]1CC(=O)NCc1ccc(OC)cc1	26µM*	/	?	-11%	-9%	5%
O=C(NCS(=O)(=O)c1ccccc1)c1ccccc1	10%	3%	-4%	45µM*	4%	0%
Cc1cc(C(=O)CN2C(=O)c3ccccc3S2(=O)=O)c(C)n1-c1ccccc1	?	-1%	-7%	-1%	-6%	-2%
CC(C)(C)OC(=O)N1CCN(/[N+]([O-])=N/Oc2ccc([N+](=O)[O-])cc2[N+](=O)[O-])CC1	/	/	/	?	15%	/
CCC(=O)Nc1sc2c(c1C(=O)Nc1ccc(Br)cc1)CCCCC2	24%	/	-12%	56µM*	2%	8%
Cc1ccc(S(=O)(=O)c2c(C)nn(C(C)(C)C)c2OC(=O)C2CCCC2)cc1	21µM*	-3%	-20%	2%	-5%	0%
Cc1ccc(/C=C2\C(=O)Nc3ccccc32)o1	-20%	-1%	-4%	18µM*	1%	?
C=C(C)CNC(=S)NN=C1c2ccccc2-c2ccccc21	?	11%	-6%	17%[57.1 µM]	9%[57.1 µM]	8%
CC[C@H](C)C1OC(=O)[C@@H](C)[C@@H](CC)NC(=O)[C@H](C)N(C)C(=O)C(C)(C)C(=O)C(C)NC(=O)[C@H](Cc2ccc(OC)cc2)N(C)C(=O)[C@H](C(C)C)N(C)C(=O)CNC(=O)[C@H](CC(C)C)N(C)C(=O)CNC1=O (some centres undefined)	/	/	/	/	/	-2%
c1ccc2nccnc2c1	/	/	/	?	-4%	/
CC1CCCCC1NC(=O)COC(=O)c1c2c(nc3ccccc13)/C(=C\c1ccco1)CC2 (centres undefined)	-1%	/	-24%	14µM*	-2%	20%
Clc1nnc(NN=C2CCCC2)c2ccccc12	?	/	-1%	?	5%	10µM*
COc1ccc(OC)c(NC(=O)c2c(NCc3ccc(C)o3)sc3c2CCCCC3)c1	/	/	-4%	14µM*	3%[57.1 µM]	?
SMILES	Nrf2 block	GALK inh	A549 viability	rTrxR1 inhibitor	TrxR1 substrate	Nrf2 ARE act
CCOC(=O)c1ccc(NC(=O)c2nc[nH]c2C(=O)N[C@H](C)c2ccccc2)cc1	16µM*	-1%	?	-3%[57.1 µM]	-8%	-4%
O=C(/C=C/Sc1ccc(C(F)(F)F)cn1)c1ccccc1	?	/	?	1.3µM*	0%	10%
Cc1ccc(C)c(NC(=O)Cn2cc(S(=O)(=O)NC(C)C)c(S(=O)(=O)NC(C)C)c2)c1	?	/	-3%	11%	4%	0%
CCN(CC)C(=O)CSC(Nc1ccc(F)cc1)=C(C#N)C#N	4%	2%	-18%	3%	1%	6%
Cc1cc2occ(CC(=O)N(C)CC(=O)Nc3cccc(F)c3)c2cc1C	26µM*	-2%	?	-14%	-13%	3%
CC1(C)CC(=O)C(C(C#Cc2ccccc2)C2=C(O)CC(C)(C)CC2=O)=C(O)C1	9%	-4%	-7%	10µM*	-1%[57.1 µM]	9%
CCOC(=O)C1=CCC2c3c(c4ccccc4n3C)C(=O)C1N2C(=O)OC(C)(C)C (centres undefined)	15µM*	/	?	2%	-11%	-2%
Nc1cc(C(F)(F)F)ccc1S(=O)(=O)Nc1cccc2c1NCCC2	19%	/	?	-4%	3%	/
COc1ccc2cc3cc(C(=O)Nc4cc(OC)c(OC)c(OC)c4)oc3nc2c1	?	-1%	-11%	-16%	-12%	-1%
COc1ccc(N(C(=O)CCl)C(C(=O)NCCc2ccccc2)c2cccs2)cc1 (centres undefined)	-26%	1%	-22%	11µM*	1%	?
COc1cc(CN2CCN(C(=O)CC(C)C)CC2)cc(OC)c1O	8%	1%	3%	7.9µM*	5%	0%
O=C(O)C1Nc2ccccc2C2C=CCC12 (centres undefined)	6%	/	-7%	3.5µM*	-5%	/
COc1cc(NC(=O)Cn2nc(C(F)(F)F)c(Br)c2C)cc([N+](=O)[O-])c1	23µM*	2%	?	-14%	-13%	4%
Cc1cccc[n+]1CCCCCCCCCC[n+]1ccccc1C	?	5%	-17%	16%	10%[57.1 µM]	0%
COC(=O)c1ccc(C(=O)OC)c(NC(=O)/C=C/C(=O)O)c1	4%	0%	1%	45µM*	31%	9%
O=C(c1cccs1)c1no[n+]([O-])c1C(=O)c1cccs1	?	-5%	?	0.71µM*	4%	2%
N/C(=N\OC(=O)c1cccs1)c1cccc(Br)c1	?	1%	-1%	7%	-1%	11µM*
CCC(=O)Nc1ccccc1-c1nc2ccccc2n(CC(=O)Nc2ccccc2OC)c1=O	15%	/	-7%	1%	1%	0%
O=C(c1ccccc1O)N(Cc1ccco1)Cc1cccs1	?	/	4%	/	/	/
